Compound activity (PubChem BioAssay)
An excerpt weighted towards active compounds, which were near 5.1% of everything screened.
ROMK mod: modulators of human ROMK potassium channel; AID 1918; Tet-inducible ROMK, thallium flux fluorescence; actives lie on both sides; 2% of 130,000 active; P48048; B-score at 10 µM;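 active means signal ratio slope over the read window, or its plate-corrected B-score, at least 3 SD from the plate mean, either direction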;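 further: B-score of the F/F0 ratio slope over 7 to 12 s after thallium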
Cl transport mod: modulators of human KCC2 chloride dependent transport. Q9H2X9. KCC2 cells, thallium flux FluoZin-2 fluorescence. B-score of Tl+ flux slope (higher = more flux/activation; lower = inhibition) at 10 µM. 2.2% of 190,000 active. AID 1456;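 active means thallium flux slope and its plate-corrected score both differing from the plate sample mean at a set confidence after two filtering rounds, in either direction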;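 further: slope of fluorescence scaled to starting intensity during 10 to 20 s after thallium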
Target sequence (Q9H2X9 whole entry, looked up): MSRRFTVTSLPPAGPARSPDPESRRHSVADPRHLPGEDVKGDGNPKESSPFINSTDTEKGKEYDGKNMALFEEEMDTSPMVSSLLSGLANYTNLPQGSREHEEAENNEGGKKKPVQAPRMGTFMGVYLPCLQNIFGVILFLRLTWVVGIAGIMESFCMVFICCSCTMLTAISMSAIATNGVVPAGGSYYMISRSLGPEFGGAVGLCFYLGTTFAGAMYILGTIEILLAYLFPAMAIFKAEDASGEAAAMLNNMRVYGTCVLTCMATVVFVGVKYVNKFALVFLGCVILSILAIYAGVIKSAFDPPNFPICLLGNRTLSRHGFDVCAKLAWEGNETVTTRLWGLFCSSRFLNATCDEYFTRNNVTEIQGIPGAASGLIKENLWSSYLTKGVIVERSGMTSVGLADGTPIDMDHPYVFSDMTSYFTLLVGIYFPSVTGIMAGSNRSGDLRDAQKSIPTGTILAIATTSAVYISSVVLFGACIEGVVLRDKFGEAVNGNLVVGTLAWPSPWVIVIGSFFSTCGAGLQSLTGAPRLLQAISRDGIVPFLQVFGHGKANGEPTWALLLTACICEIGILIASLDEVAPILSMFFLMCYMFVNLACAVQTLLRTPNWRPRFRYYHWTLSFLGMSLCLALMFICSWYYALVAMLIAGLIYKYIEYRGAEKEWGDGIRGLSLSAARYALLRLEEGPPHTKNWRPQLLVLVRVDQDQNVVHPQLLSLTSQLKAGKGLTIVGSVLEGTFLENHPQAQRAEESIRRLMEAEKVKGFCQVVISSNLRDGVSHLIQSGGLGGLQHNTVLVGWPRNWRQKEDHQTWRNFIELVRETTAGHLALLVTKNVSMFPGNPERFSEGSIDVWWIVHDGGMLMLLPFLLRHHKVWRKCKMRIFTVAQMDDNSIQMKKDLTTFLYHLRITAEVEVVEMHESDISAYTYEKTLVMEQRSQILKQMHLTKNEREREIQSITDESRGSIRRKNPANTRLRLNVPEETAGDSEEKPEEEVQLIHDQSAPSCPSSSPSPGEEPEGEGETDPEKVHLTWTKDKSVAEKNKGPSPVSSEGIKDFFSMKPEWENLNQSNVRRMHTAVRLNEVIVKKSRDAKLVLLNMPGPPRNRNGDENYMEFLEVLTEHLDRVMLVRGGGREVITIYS
RAM network inh: inhibitors of the yeast RAM network. 1.8% of 190,000 active. S. cerevisiae dse1pr::URA3 reporter, 5-FOA growth OD615, 2 d; analog-sensitive cbk1-as2 kinase mutant strain. inhibition, % at 50 µM;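 active means inhibition above a set limit, 3 SD over mean compound inhibition, cut at about 8.4% in these data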;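 further: inhibition rescues growth on 5-FOA so higher OD means more RAM inhibition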
S1P4 antag: blocks the human S1P4 receptor | S1P4-expressing cells, antagonist mode, reporter read-out | AID 1510 | inhibition, % at 4.98 µM | O95977 | 0.26% of 220,000 active; in the data active means inhibition above about 29%
S1P4 agonist: human S1P4 receptor agonism. 0.35% of 220,000 active. AID 1509. activation, % at 4.98 µM. S1P4-expressing cell line, agonist reporter assay. O95977; in the data active means activation above about 11%
S1P3 antagonist: antagonists of human S1P3 receptor; Q99500; CHO S1P3 NFAT-BLA reporter, FRET fluorescence, antagonist mode; inhibition, % at 4.98 µM; 0.27% of 170,000 active; AID 485;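 active means inhibition above the plate cutoff, the mean inhibition of test wells on that plate plus 3 SD, cut at about 28% in these data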;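 further: cells challenged with S1P at its EC80 of 0.8 µM; blue over green emission ratio from cleaved BLA substrate after 4 h stimulation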
ROMK hit retest: retested hit modulating human ROMK potassium channel | shares compounds with ROMK mod | ROMK thallium flux, fluorescence ratio; hits give low values | normalized thallium flux (F/F0 slope) at 10 µM | 54% of 3,000 active | AID 1917;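 active means Flux at 10 µM at least 3 SD below or above vehicle control mean in one or both replicates; inconclusive means no clear call, values can overlap the other calls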
Numbers stand for hits; - = inactive; ? = inconclusive; . = not tested or not shown.

SMILES	ROMK mod	Cl transport mod	RAM network inh	S1P4 antag	S1P4 agonist	S1P3 antagonist	ROMK hit retest
COc1ccc2c(c1OC)C(=O)OC2Nc1nc(-c2cc3ccccc3oc2=O)cs1 (stereo not given)	.	-	-	-	-	-	0.04
Cc1ccc(-n2cccn2)c(CN2CCC(CO)(CCc3ccccc3)CC2)c1	-3.3	-	-	-	-	-	0.061
CN1C(=O)c2ccccc2C(C(=O)O)C1c1cccc(Cl)c1 (stereo not given)	1.57	-	-	-	-	-	-
CCCN1C(=O)/C(=C\C=C2\N(CC)c3ccccc3C2(C)C)SC1=S	-7.5	-	-	-	-	-	0.053
Cc1cc(C2N=C(N)Nc3nc4ccccc4n32)c(C)n1-c1ccccc1Cl (stereo not given)	-5.05	-	-	-	-	.	0.0593
Cc1ccsc1/C=N/n1c(-c2cc(-c3ccccc3)n[nH]2)n[nH]c1=S	.	-	.	-	-	-	.
CCC12CN3CC(CC)(CN(C1)C3c1ccc([N+](=O)[O-])o1)C2=O (stereo not given)	-	-	-	-	-	-	.
CN(Cc1ccccc1NS(=O)(=O)c1ccc2ccccc2c1)C1CCCCC1	-2.9	-	-	-	-	-	?
Cc1cc(NC(=O)C2CC(c3ccc(F)cc3)=NO2)n(-c2ccccc2)n1 (stereo not given)	.	.	-	-	-	-	.
O=C(O)[C@H](Cc1ccccc1)NC(=O)N1CCN(c2ccccc2)CC1	.	-	.	-	-	-	.
CCCCCOC(=O)c1[nH]c2c(c1C)C(=O)CC(c1ccco1)C2 (stereo not given)	-	-	-	-	-	-	-
C#Cc1cccc(NC(=O)c2ccc(Cl)cc2Cl)c1	.	-	.	-	-	-	.
CCCC(=O)Nc1ccccc1-c1nnn(CC(=O)Nc2ccc(OC)cc2)n1	.	-	-	-	-	-	.
O=C(NCCC1=CCCCC1)C(=O)NCc1ccccc1	1.2	-	-	-	-	-	-
c1ccc(Oc2nc(Oc3ccccc3)nc(N3CCOCC3)n2)cc1	-3.6	-	-	-	-	-	?
c1ccc(-c2csc3ncnc(NCc4ccccn4)c23)cc1	.	-	.	-	-	-	0.056
CC1CCc2sc(C(=O)NN=C3CCC(c4ccccc4)CC3)cc2C1 (stereo not given)	-	-	-	-	-	-	.
CCCCN(CCCC)C(=O)CSc1nnc2n(C)c(=O)c3c4c(sc3n12)CCCC4	-3.6	-	-	-	-	.	0.049
CN(C)C(CNC(=O)c1cccc(OC(F)F)c1)c1ccco1 (stereo not given)	1.12	-	-	-	-	-	-
C=C(C)CSc1nc2sc3c(c2c(=O)n1C1CCCCC1)CCN(C)C3	.	-	.	-	-	-	0.065
CC(C)(C)c1ccc(-c2n[nH]c(=S)n2C2CCCC2)cc1	-	.	-	-	-	.	.
COc1ccc2c(n1)Sc1nc3ccccc3nc1N2	.	-	.	-	-	-	0.0566
CCCCc1cc(=O)oc2cc(C)cc(O)c12	.	-	-	-	-	.	0.054
O=C(CSCC(=O)N1CCCCC1)Nc1nc(-c2ccc(Cl)s2)cs1	.	-	-	-	-	-	?
COC(=O)C1C(=O)C2=C(CC1C)NC(C)=C(C(=O)OCCOc1ccccc1)C2c1ccc(C)o1 (stereo not given)	-3.95	-	-	-	-	.	0.0658
SMILES	ROMK mod	Cl transport mod	RAM network inh	S1P4 antag	S1P4 agonist	S1P3 antagonist	ROMK hit retest
O=C(NCc1ccccc1)c1ccc(Br)cc1	-4.48	-	-	-	-	-	?
CCc1ccc(NC(=S)N2CCN(c3cccc(OC)c3)CC2)cc1	.	-	-	-	-	-	.
COCC1CCCN(Cc2nc(Cc3ccccc3)no2)C1 (stereo not given)	0.571	-	-	-	-	-	-
Cc1ccc(C(=O)NNC(=O)c2ccco2)cc1	-	-	-	-	-	-	.
CCOc1ccccc1CN1CCN(CC2=Cc3cc(OC)ccc3OC2)CC1CCO (stereo not given)	.	-	.	-	-	-	0.0674
Cc1nn(-c2ccccn2)c2c1C(=O)C(Br)CC2 (stereo not given)	-	-	-	-	-	-	.
Fc1ccc(Nc2nnc(C(F)(F)F)s2)cc1Cl	.	.	.	-	-	-	0.062
CC1CCCC(C)N1CC(O)COc1c(F)cc(Br)cc1F (stereo not given)	-	-	-	-	-	-	.
Fc1ccc(C(CNC(=S)NC2CCCCC2)N2CCOCC2)cc1 (stereo not given)	-	-	-	-	-	-	.
O=C(CCc1cnccn1)NC1CCCc2c1cnn2-c1ccc(F)cc1F (stereo not given)	-	-	-	-	-	-	.
O=[N+]([O-])c1cc(/C=N/O)ccc1N1CCCC1	-3.4	-	-	-	-	-	?
CCOC(=O)C1=C(O)/C(=C/c2ccc(OCC(=O)O)c(OCC)c2)SC1=Nc1ccc(C)cc1	-	-	-	-	-	-	.
CCOc1ccc(NC2OCC(O)C(O)C2O)c([N+](=O)[O-])c1 (stereo not given)	-8.85	-	-	-	-	-	-
C=C1SC(Nc2c(C)cc(C)cc2C)=NC12CCCCC2	.	-	.	-	-	-	.
O=C(CN1C(=O)NC2(CCCC2)C1=O)N1CCc2ccccc2C1	2.22	-	-	-	-	-	-
O=C(Nc1nc2ccsc2c(=O)s1)c1ccc(F)cc1Cl	-	-	.	-	-	-	.
O=C(NCc1ccccn1)c1cn(-c2ccccc2)nc1-c1ccc(Cl)cc1	.	-	-	-	-	-	.
CCOC(=O)COc1ccc(Br)cc1/C=C/c1[nH]c(=O)[nH]c(=O)c1[N+](=O)[O-]	-2.7	-	-	-	-	-	0.051
O=C(Cc1n[nH]c(=O)c2ccccc12)OCC(=O)c1ccc2c(c1)OCCO2	3.6	-	-	-	-	-	-
Cc1ccc2nc(Cl)c(C#N)cc2c1	-	-	-	-	-	-	.
CCOc1ccccc1NC(=O)COC(=O)C(CC(C)C)N1C(=O)C2CC=CCC2C1=O (stereo not given)	.	-	-	-	-	-	0.063
CN(C)c1cc(O)c(C(=S)Nc2ccccc2)c(N(C)C)c1	-3.3	.	-	-	-	-	0.063
OC(CNCC1(N2CCCCC2)CCCCC1)COc1ccc(Cl)cc1Cl (stereo not given)	-3.9	-	-	-	-	-	0.0529
Cc1ccccc1S(=O)(=O)NCc1ccc(N2CCN(C)CC2)cc1	.	-	.	-	-	-	.
COc1ccc(CNC(=O)C(c2ccco2)N(C(=O)CNS(=O)(=O)c2ccccc2)c2ccccc2C)cc1 (stereo not given)	-5.02	-	-	-	-	-	0.0447
COC(=O)c1c(NS(C)(=O)=O)sc2c1CCCC2	-	-	-	-	-	.	.
COc1ccc(C(=O)Nc2ccc(C(=O)NCCc3ccc(OC)c(OC)c3)cc2)cc1	3.16	-	-	-	-	-	-
